Compounds with a hit are over-represented: about 10% of the library has one in this group of screens.
Six1-Eya2 blk: Six1/Eya2 interaction inhibition | AlphaScreen GST-Six1/His-Eya2 binding, biochemical; stronger effect = lower value | 360,000 compounds, 0.56% hits | activity change, % (test concentration not listed) | Q15475+O00167; in the data active = activity change below about -65%; inconclusive = mostly about -30% to -63%; also: % is scaled to controls: 0 for no effect and ±100 for the full control effect
Target sequence (O00167 whole entry, looked up): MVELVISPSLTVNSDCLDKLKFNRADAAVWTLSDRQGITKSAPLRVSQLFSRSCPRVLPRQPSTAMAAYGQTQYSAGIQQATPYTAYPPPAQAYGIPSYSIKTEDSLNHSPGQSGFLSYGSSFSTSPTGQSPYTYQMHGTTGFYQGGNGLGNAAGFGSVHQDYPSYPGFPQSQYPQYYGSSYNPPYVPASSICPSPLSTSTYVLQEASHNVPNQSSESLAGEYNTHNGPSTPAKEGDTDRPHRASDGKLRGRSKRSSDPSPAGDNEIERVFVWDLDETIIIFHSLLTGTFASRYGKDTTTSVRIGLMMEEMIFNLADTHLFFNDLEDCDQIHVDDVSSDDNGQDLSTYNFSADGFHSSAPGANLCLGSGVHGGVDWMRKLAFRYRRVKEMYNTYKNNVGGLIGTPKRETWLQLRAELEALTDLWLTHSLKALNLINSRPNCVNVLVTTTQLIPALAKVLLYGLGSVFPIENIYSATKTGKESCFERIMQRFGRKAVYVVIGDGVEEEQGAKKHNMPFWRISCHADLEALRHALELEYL
Target sequence (Q15475 whole entry, looked up): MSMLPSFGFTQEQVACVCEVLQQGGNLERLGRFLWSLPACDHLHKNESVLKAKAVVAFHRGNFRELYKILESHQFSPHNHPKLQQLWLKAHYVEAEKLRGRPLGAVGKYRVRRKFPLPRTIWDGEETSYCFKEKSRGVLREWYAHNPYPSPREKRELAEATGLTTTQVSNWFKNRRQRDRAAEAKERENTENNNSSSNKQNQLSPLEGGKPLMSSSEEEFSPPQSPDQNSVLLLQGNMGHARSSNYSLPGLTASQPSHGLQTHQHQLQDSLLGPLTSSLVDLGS
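Six1/Eya2 binding was read as AlphaScreen signal after compounds were pinned into GST-Six1 plus His-tagged Eya2 (5X stock 250/500 nM) in pH 8.0 Tris/NaCl/TCEP buffer, beads added, then incubated 1 h, 37 C, dark.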
HP1b chromo inh: blocks HP1-beta chromodomain binding to methylated histone tails; AlphaScreen HP1-beta / biotin-H3K9me3 peptide binding; Potency, µM (series often up to 114 µM), without a hit: top-dose activity change, negative = inhibition, hits mostly inhibitors; 390,000 compounds, 0.56% hits; also: potency is read from the fitted curve at half-maximal effect; nearly all actives have a fitted effect of over 70% in size
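AlphaScreen: HP1-beta (50 nM) preformed 30 min with biotin-H3(1-18)K9me3 peptide (50 nM) in PBS pH 7.4, 0.01% Tween-20. Compound added for 30 min at RT, then streptavidin donor/nickel chelate acceptor beads (10 ug/mL) for 30 min.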
G9a block: inhibitors of human histone lysine methyltransferase G9a | Q96KQ7 | G9a H3K9 monomethylation, AlphaScreen, 2 h | Potency, µM (highest dose often 102 µM), inactives show at the top dose activity, negative = inhibition, most hits filed as inhibitors | 350,000 compounds, 8.8% hits | AID 504332; also: potency is read from the fitted curve at half-maximal effect; % is scaled to controls: 0 for no effect and ±100 for the full control effect; nearly all actives have a fitted effect of over 75% in size
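G9a (20 nM) preincubated 15 min RT with compounds, then 500 nM biotinylated H3K9 peptide and 20 uM SAM added; 2 h RT reaction. Monomethyl-H3K9 product detected by AlphaScreen with anti-H3K9me1 antibody, streptavidin donor and anti-rabbit IgG acceptor beads.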
JMJD2A Tudor: inhibitors of human JMJD2A Tudor domain | AlphaScreen JMJD2A-Tudor / H3K4me3 peptide binding | AID 504339 | 390,000 compounds, 4.4% hits | Potency, µM (doses to about 114 µM), for inactives: at the top dose activity change, negative = inhibition, actives largely listed as inhibitors; also: potency is read from the fitted curve at half-maximal effect; % is scaled to controls: 0 for no effect and ±100 for the full control effect; nearly all actives have a fitted effect of over 50% in size
BAZ2B inh: BAZ2B (human) inhibition. Q9UIF8. AlphaScreen BAZ2B-H3K14Ac peptide displacement. Potency, µM (top dose mostly 114 µM), for the others: at the top dose activity change, negative = inhibition, usual class: inhibitors. 360,000 compounds, 4.4% hits. AID 504333; also: potency is read from the fitted curve at half-maximal effect; % is scaled to controls: 0 for no effect and ±100 for the full control effect; nearly all actives have a fitted effect of over 60% in size
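Multi-concentration screen (max 110 uM) measuring displacement of acetylated histone H3 peptide from BAZ2B by AlphaScreen, using 50 nM protein, 50 nM peptide and 10 ug/mL streptavidin donor plus Ni-chelate acceptor beads.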
CtBP-E1A blk: inhibitors of CtBP/E1A interaction. 340,000 compounds, 0.49% hits. AlphaScreen GST-E1A/His-CtBP binding, 1536-well; stronger effect = lower value. activity change, % (concentration not given with the values). AID 651724; in the data active = activity change below about -65%; inconclusive = mostly about -30% to -63%; also: % is scaled to controls: 0 for no effect and ±100 for the full control effect
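In 5 uL wells, 23 nL compound meets equimolar GST-E1A and His-CtBP (5X stock 125 nM each) for 2 h, 37 °C. Beads (5X, 50 ug/mL) then 1 h, 37 °C, dark.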
Numbers without * were called inactive; u = inconclusive; x = no result given; [ ] = remark or other dose. Unless noted, calls follow the shape of the dose curve; as a rule, active = well fitted inhibition curve with a large enough effect; inconclusive = small, poorly fitted or top-dose-only effect; inactive = no such curve, though single readings can be large or run the other way.

SMILES | Six1-Eya2 blk | HP1b chromo inh | G9a block | JMJD2A Tudor | BAZ2B inh | CtBP-E1A blk
COc1ccc(CCNC(=S)N2CCN(S(=O)(=O)c3cccc(F)c3)CC2)cc1 | 3 | 10% | 50µM* | 2% | 12% | -2
Cc1nc(NC(=O)c2ccco2)sc1-c1csc(Nc2ccc(Cl)cc2)n1 | 1 | -8% | 12%[0.501 µM] | u | u | x
COc1ccc(N2CC(NC(=O)c3c(F)cccc3Cl)CC2=O)cc1OC (stereo not given) | x | 9% | -4%[59 µM] | -13% | -8% | x
O=C(O)c1cc(=O)c2c(Cl)cc(Cl)cc2[nH]1 | -14 | 4% | 16%[12.7 µM] | 50µM* | x | -5
Cc1ccc(Cl)cc1N1CCN(C(=O)c2ccc3c(c2)N(Cc2ccc(F)cc2)CCS3)CC1 | x | 12% | u | -30% | u | x
Cc1ccc(S(=O)(=O)Nc2ccsc2C#N)cc1 | 0 | 35% | 40µM* | -5% | u | -28
CC(c1ccccc1)C1C(C#N)=C(N)SC(N)=C1C#N (stereo not given) | 14 | 23% | 16µM* | u | 12% | 12
CCC(C)NCCCCOc1cc(C)cc(C(C)C)c1 (stereo not given) | 13 | u | 11µM* | 8.9µM* | u | 5
CCc1nc(-c2ccccc2)c2ccccn12 | 4 | 35% | 16µM* | 2% | x | -4
O=[N+]([O-])c1ccc(N/N=C/c2c[nH]c3ccccc23)c(S(=O)(=O)Nc2ccc(Cl)cc2)c1 | 1 | u | u | 28µM* | 45µM* | -2
COc1cccc(C2C(C#N)=C(N)SC(c3ccccc3)C2[N+](=O)[O-])c1 (stereo not given) | -8 | -13% | u | u | 50µM* | x
N=c1n(CCN2CCCCC2)c2ccccc2n1CC(O)c1ccc(Cl)c(Cl)c1 (stereo not given) | -7 | 25% | 18µM* | u | -10% | -14
Cc1cccc(NC(=O)CSc2nnc3scc(-c4ccccc4)n23)c1 | x | 15% | 5%[59 µM] | -4% | 1% | x
Cc1ccc(-c2nc3cnccn3c2Nc2ccc3c(c2)OCCO3)o1 | -7 | -27% | 10µM* | u | u | -9
CC(=O)NC(NC(=S)Nc1ccccc1Br)C(Cl)(Cl)Cl (stereo not given) | 1 | -4% | 28µM* | -3% | 9% | 3
COC(=O)C(C)Sc1nnc(Cc2cc(=O)[nH]c(=O)[nH]2)n1-c1cccc(OC)c1 (stereo not given) | 4 | 56% | u | -5% | 12% | 5
Cc1ccc(C2N3CC4(C)CN2CC(c2ccccc2)(C3)C4=O)cc1 (stereo not given) | x | 32% | -3%[59 µM] | -19% | -27% | x
O=C(N/N=C/c1ccoc1)c1cc(O)cc(O)c1 | u | 45µM* | x | 25µM* | 20µM* | -18
CC(=O)/C(=N/Nc1ccccc1[N+](=O)[O-])N1CCCc2ccccc21 | -74* | 7.9µM* | 5µM* | 11µM* | 5.6µM* | -75*
COc1cc(/C=N/NC(=O)c2cc(O)cc(O)c2)ccc1OC(=O)c1ccccc1 | u | 28µM* | 8.9µM* | 22µM* | 11µM* | u
COc1ccccc1OCc1cc(C(=O)N(C)CCC2CCOCC2)no1 | 5 | x | x | x | x | -8
CN(C)c1ccc(CN(C(=O)/C=C/c2ccccc2Cl)C2CCS(=O)(=O)C2)cc1 (stereo not given) | u | -32% | -132%[59 µM] | 45µM* | 25µM* | u
O=C(NC(=S)NN1CCCCC1c1cccnc1)c1ccc(Cl)cc1Cl (stereo not given) | -6 | 23% | 71µM* | -24% | -4% | -6
COc1ccccc1-c1nc2c(c(SCc3ccc(F)cc3Cl)n1)Cc1c(CO)cnc(C)c1O2 | x | 33% | -35%[59 µM] | -10% | -10% | x
COCCCNC(=O)CCC(=O)NNc1nc2ccccc2c2nc(-c3ccccc3)nn12 | -23 | 47% | 0%[59 µM] | -15% | -11% | 3
SMILES | Six1-Eya2 blk | HP1b chromo inh | G9a block | JMJD2A Tudor | BAZ2B inh | CtBP-E1A blk
CCC(NC(=O)CCl)c1ccc(C)cc1 (stereo not given) | 3 | -12% | -40% | 56µM* | -22% | 8
CCn1c(=O)c(=O)[nH]c2cc(C(=O)NC3CCCC3)ccc21 | -5 | -15% | 0% | 13µM* | -2% | 4
C=CCNc1nc(C(=O)OCC(=O)NCc2cccc(Cl)c2)cs1 | 1 | 23% | -6%[12.7 µM] | -9% | 5% | 0
O=C(O)c1ccccc1/C=N/n1c(C2CCCCC2)n[nH]c1=S | 1 | -25% | 22µM* | 7.9µM* | -12% | 10
O=C(CCC1N=C2c3ccccc3N=C(SCc3ccccc3Cl)N2C1=O)N1CCN(c2ccccc2)CC1 (stereo not given) | x | -9% | u | u | u | x
CN1CCN(c2ccc([N+](=O)[O-])cc2NC(=O)c2ccccc2Cl)CC1 | -9 | 8% | -10%[0.501 µM] | -6% | u | -12
Cc1ccc(CCNC(=O)c2ccc(Cn3c(=O)c4cccn4c4cccnc43)cc2)cc1 | x | 22% | 6%[59 µM] | -29% | -16% | x
COc1ccc(S(=O)(=O)N(CC(=O)NC2CC2)C2CCCCC2)cc1Cl | -4 | 9% | -48%[12.7 µM] | -8% | 6% | -3
COc1cccc(CNS(=O)(=O)c2cc(CN3C(=O)c4cccnc4C3=O)ccc2OC)c1 | -4 | 25% | 16% | -18% | -28% | x
O=C(O)c1ccccc1SC1CC(=O)N(c2ccccc2)C1=O (stereo not given) | 12 | 18% | u | u | -20% | -15
c1ccc(CCNCCCOc2cccc3ccccc23)cc1 | -5 | -31% | -5%[12.7 µM] | 40µM* | -35% | -16
Cn1c(SCC(=O)c2ccc3c(c2)OCO3)nnc1C1COc2ccccc2O1 (stereo not given) | 3 | 37% | u | 50µM* | 6% | 2
O=C(Nc1ccc(-n2cccn2)cc1)C1CCN(Cc2ccccn2)CC1 | -12 | 21% | 35µM* | 22µM* | u | -1
C=Cc1ccc(Cn2c(=O)cc(C)c3c(C)nn(-c4ccccc4)c32)cc1 | x | 121% | 39%[59 µM] | 38% | 19% | x
N=C1/C(=C\c2ccc(-c3ccc(C(=O)O)cc3)o2)C(=O)N=C2SC=C(c3ccccc3)N12 | -7 | 16µM* | x | 14µM* | 4.5µM* | -14
Cc1ccc(OCC(=O)Nc2nonc2-c2ccc(Br)cc2)cc1C | x | 26% | -27%[59 µM] | -10% | -1% | x

Compound activity as filed in PubChem.
